Results reported in PubChem BioAssay (Tox21).
Inconclusive results are not listed. Entries that show only a call come without a potency. Activity calls are given as the source filed them. Unless noted, calls follow the shape of the dose curve; as a rule, active = well fitted curve in the direction sought with a large enough effect in the repeat runs; inconclusive = weak or mixed curves; inactive = no such curve, though single readings can be large; an effect the other way counts as inactive or inconclusive.

Tests used:
[1] = qHTS assay to identify small molecule antagonists of the estrogen related receptor (ERR) signaling pathway from Tox21 library - cell viability counter screen (AID 1224834); settings: ERR reporter cells viability, CellTiter-Fluor, 17.5 h; series mostly up to 92.4 µM; also: nearly all actives have a fitted effect of over 30% in size
Outline: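 Counter screen run in ERR cells (2,000 cells/well): cells pre-incubated 6 h, then treated with compounds for 17.5 h at 37 C. Fluorescence was read 30 min after CellTiter-Fluor addition.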

[2] = biological target: Luciferin 4-monooxygenase (Photinus pyralis) (UniProt P08659); experiment: qHTS assay to identify small molecule inhibitors of firefly luciferase (AID 1224835); also: nearly all actives have a fitted effect of over 25% in size; settings: purified P. pyralis luciferase, luminescence inhibition; series mostly up to 115 µM
Outline: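 Inhibition of purified Photinus luciferase is measured by luminescence. Substrate levels (D-luciferin, ATP) sit at their KM values. Each compound is tested in a concentration series.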

[3] = qHTS assay to identify small molecule agonists of the constitutive androstane receptor (CAR) signaling pathway - cell viability counter screen (AID 1224836); settings: HepG2-CYP2B6-hCAR viability, CellTiter-Fluor, 23 h, PK11195 added to every well; series mostly up to 92.4 µM; also: nearly all actives have a fitted effect of over 45% in size
Outline: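 Counter screen multiplexed with the CAR reporter readout: HepG2 cells co-transfected with hCAR and the CYP2B6-2.2kb construct receive a 15-concentration compound series and 0.75 uM PK11195 (final), then CellTiter-Fluor fluorescence is read after 23 h.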

[4] = qHTS assay to identify small molecule antagonists of the constitutive androstane receptor (CAR) signaling pathway - cell viability counter screen (AID 1224837); settings: HepG2-CYP2B6-hCAR viability, CellTiter-Fluor, 23 h, co-treated with 50 nM CITCO; series mostly up to 92.4 µM; also: nearly all actives have a fitted effect of over 45% in size
Outline: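 CITCO at 50 nM final was added alongside compounds (15 concentrations) to double-stable hCAR/CYP2B6-2.2kb HepG2 cells. Following 23 hr at 37 C, cell viability was quantified by CellTiter-Fluor fluorescence intensity.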

[5] = biological target: Nuclear receptor subfamily 1 group I member 3 (Homo sapiens) (UniProt Q14994); experiment: qHTS assay to identify small molecule agonists of the constitutive androstane receptor (CAR) signaling pathway (AID 1224839); settings: HepG2 hCAR CYP2B6-luciferase, agonist mode, 24 h; series mostly up to 92.4 µM; also: nearly all actives have a fitted effect of over 15% in size
Outline: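 A 15-concentration quantitative screen uses HepG2 cells co-transfected stably with human CAR and CYP2B6-2.2kb reporter. Treatment lasts 24 h with 0.75 uM PK11195 final present; ONE-Glo luminescence is the signal.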

[6] = qHTS assay to identify small molecule antagonists of the estrogen related receptor signaling pathway with the pleiotropic PPARgamma coactivator (PGC) from Tox21 10K library - cell viability counter screen (AID 1224840; active = well fitted cell-killing curve with a large enough effect in the repeat runs, not every such curve was filed as active; also: nearly all actives have a fitted effect of over 40% in size); settings: PGC/ERR reporter cells viability, CellTiter-Fluor, 17.5 h; series mostly up to 92.4 µM
Outline: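 Readout: fluorescence intensity from CellTiter-Fluor after 30 min at 37 C/5% CO2. Preceded by 17.5 h treatment of PGC/ERR cells with DMSO-dissolved compounds, added 6 h post-seeding.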

[7] = biological target: Thyrotropin receptor (Homo sapiens) (UniProt P16473); experiment: qHTS assay to identify small molecule agonists of the thyroid stimulating hormone receptor (TSHR) signaling pathway (AID 1224843; calls by dose curve; also: nearly all actives have a fitted effect of over 45% in size; also: potency is read from the fitted curve at half-maximal effect); settings: TSHR-HEK293 cells, cAMP HTRF, agonist mode, 30 min; series mostly up to 92.4 µM
Outline: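 A cell-based cAMP HTRF format was run in TSHR-transfected HEK293 cells, 800 per well. Treatment: 30 min, room temperature. Detection: 1 h with labelled cAMP and anti-cAMP cryptate. Concentration-response over 15 points, three replicates.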

[8] = biological target: Nuclear receptor subfamily 1 group I member 3 (Homo sapiens) (UniProt Q14994); experiment: qHTS assay to identify small molecule antagonists of the constitutive androstane receptor (CAR) signaling pathway (AID 1224838); settings: HepG2-CYP2B6-hCAR luciferase, CITCO-stimulated, 24 h; series mostly up to 92.4 µM; also: nearly all actives have a fitted effect of over 40% in size
Outline: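 Inhibition of CITCO-driven (50 nM final) CYP2B6 reporter expression is measured in HepG2 cells stably carrying hCAR. Fifteen compound concentrations are applied for 24 h at 37 C, followed by luciferase luminescence.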

[9] = qHTS assay to identify small molecule antagonists of the estrogen related receptor signaling pathway with the pleiotropic PPARgamma coactivator (PGC) from Tox21 10K library (AID 1224841; call rule not given here; also: actives are mostly falling curves and most rising ones were filed inactive; nearly all actives have a fitted effect of over 50% in size); settings: PGC/ERR reporter cell line, ONE-Glo luciferase, 18 h; series mostly up to 92.4 µM
Outline: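 One-Glo luminescence, measured after half an hour at room temperature, quantified reporter output of PGC/ERR cells. These had been plated at 2,000 per well, incubated 6 h, dosed with compounds in DMSO, then kept 18 h at 37 C.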

[10] = qHTS assay to identify small molecule agonists of the estrogen related receptor signaling pathway with the pleiotropic PPARgamma coactivator (PGC) from Tox21 10K library (AID 1224842); settings: PGC/ERR reporter cell line, luciferase ONE-Glo, 18 h; series mostly up to 92.4 µM; also: nearly all actives have a fitted effect of over 15% in size
Outline: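 Luminescence from One-Glo (30 min, room temperature) measured after PGC/ERR cells had 18 h at 37 C with pinned compound (23 nL in DMSO). Cells had been seeded at 2,000 per well and pre-incubated 6 h.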

Chain of Thyrotropin receptor (Homo sapiens) (P16473 whole entry, looked up): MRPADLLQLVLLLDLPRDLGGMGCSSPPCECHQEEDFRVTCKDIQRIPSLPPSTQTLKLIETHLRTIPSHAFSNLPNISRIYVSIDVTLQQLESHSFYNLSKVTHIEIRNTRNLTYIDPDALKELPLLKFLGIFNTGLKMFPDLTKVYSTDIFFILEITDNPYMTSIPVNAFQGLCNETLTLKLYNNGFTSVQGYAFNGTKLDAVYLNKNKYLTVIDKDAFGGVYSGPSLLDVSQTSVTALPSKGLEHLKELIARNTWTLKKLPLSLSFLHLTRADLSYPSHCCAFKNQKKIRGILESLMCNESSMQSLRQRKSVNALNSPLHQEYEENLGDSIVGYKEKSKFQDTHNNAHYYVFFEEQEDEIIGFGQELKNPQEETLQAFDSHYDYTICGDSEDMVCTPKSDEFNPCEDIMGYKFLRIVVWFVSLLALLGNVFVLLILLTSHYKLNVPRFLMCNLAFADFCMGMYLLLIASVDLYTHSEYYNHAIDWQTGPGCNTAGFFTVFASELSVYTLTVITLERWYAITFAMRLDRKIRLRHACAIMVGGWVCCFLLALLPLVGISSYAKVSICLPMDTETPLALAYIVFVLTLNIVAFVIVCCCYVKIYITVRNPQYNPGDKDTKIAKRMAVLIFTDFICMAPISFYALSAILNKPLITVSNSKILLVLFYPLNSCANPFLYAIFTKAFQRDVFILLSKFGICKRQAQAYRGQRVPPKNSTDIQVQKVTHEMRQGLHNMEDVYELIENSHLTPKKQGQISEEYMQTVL
Chain of Luciferin 4-monooxygenase (Photinus pyralis) (P08659 whole entry, looked up): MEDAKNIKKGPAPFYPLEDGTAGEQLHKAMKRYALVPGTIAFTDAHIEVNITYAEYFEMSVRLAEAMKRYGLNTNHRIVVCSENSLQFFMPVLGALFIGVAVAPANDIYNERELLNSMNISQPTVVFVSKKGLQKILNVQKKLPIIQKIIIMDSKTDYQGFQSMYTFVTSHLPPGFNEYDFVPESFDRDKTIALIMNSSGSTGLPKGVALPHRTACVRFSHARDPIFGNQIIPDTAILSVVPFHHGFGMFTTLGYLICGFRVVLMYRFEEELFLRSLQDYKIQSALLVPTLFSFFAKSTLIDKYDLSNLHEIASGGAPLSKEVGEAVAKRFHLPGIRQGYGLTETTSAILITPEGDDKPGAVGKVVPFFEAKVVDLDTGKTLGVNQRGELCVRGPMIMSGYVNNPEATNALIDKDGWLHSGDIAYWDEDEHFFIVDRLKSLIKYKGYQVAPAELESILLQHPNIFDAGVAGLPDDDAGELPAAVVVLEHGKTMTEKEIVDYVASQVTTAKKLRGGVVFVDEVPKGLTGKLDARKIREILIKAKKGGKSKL
Chain of Nuclear receptor subfamily 1 group I member 3 (Homo sapiens) (Q14994 whole entry, looked up): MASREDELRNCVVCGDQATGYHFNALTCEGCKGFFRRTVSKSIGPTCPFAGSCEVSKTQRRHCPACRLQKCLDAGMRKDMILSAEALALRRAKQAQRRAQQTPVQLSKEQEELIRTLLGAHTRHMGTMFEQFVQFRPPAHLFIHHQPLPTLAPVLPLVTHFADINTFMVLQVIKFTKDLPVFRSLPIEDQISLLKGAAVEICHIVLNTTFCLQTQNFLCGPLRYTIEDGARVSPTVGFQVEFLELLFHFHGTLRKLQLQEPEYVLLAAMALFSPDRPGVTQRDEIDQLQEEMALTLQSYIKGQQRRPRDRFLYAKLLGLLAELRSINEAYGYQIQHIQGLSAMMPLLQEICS

| SMILES | Potency [1] | Potency [2] | Potency [3] | Potency [4] | Potency [5] | Potency [6] | Potency [7] | Potency [8] | Potency [9] | outcome [10] |
| --- | --- | --- | --- | --- | --- | --- | --- | --- | --- | --- |
| CC1CN1P(=O)(N1CC1C)N1CC1C (stereo not given) | inactive | inactive | inactive | inactive | inactive | inactive |  |  |  |  |
| CNCC(=O)c1ccc(O)c(O)c1 | inactive | inactive | inactive | inactive | inactive | inactive | 2.37 µM (active) |  |  |  |
| Cc1coc2c1CCC(C)C2 (stereo not given) | inactive | inactive | inactive | inactive |  |  | inactive | inactive |  |  |
| NC(=O)O | inactive | inactive | inactive | inactive |  | inactive | inactive | inactive |  |  |
| CN1C[C@@H](NS(=O)(=O)N(C)C)C[C@@H]2c3cccc4c3c(cn4C)C[C@H]21 | inactive | inactive | inactive | inactive |  | inactive | inactive | inactive |  |  |
| Cc1cnc[nH]1 | inactive | inactive | inactive | inactive | inactive | inactive | inactive |  |  |  |
| Clc1cccc(N2CCNCC2)c1 | inactive | inactive | inactive | inactive | inactive | inactive | inactive |  |  |  |
| CC1=NNC(=O)N(/N=C/c2cccnc2)C1 | inactive | inactive | inactive | inactive |  |  | inactive |  | inactive | inactive |
| CCOC(=O)NC(=S)Nc1ccccc1NC(=S)NC(=O)OCC | inactive | inactive | inactive | inactive |  | inactive |  |  | inactive | inactive |
| NC(=O)c1cc([N+](=O)[O-])cc([N+](=O)[O-])c1 | inactive | inactive | inactive | inactive |  | inactive | inactive |  |  |  |
| OC(c1ccccc1)(c1ccccc1)C1CCNCC1 | inactive | inactive | inactive | inactive |  | inactive | inactive |  |  |  |
| O=C1OC(c2ccc(O)c(S(=O)(=O)O)c2)(c2ccc(O)c(S(=O)(=O)O)c2)c2c(Br)c(Br)c(Br)c(Br)c21 | inactive | inactive | inactive | inactive |  |  | inactive |  |  |  |
| CC(C)COP(=O)(OCC(C)C)OCC(C)C | inactive | inactive | inactive | inactive |  | inactive |  |  | inactive | inactive |
| CC(C(=O)c1ccccc1)N(C)C (stereo not given) | inactive | inactive | inactive | inactive |  | inactive |  |  |  |  |
| CNC(=O)O/N=C(\C)SC | inactive | inactive | inactive | inactive |  |  | inactive |  |  |  |
